Results filed as inconclusive are left out. Activity calls are given as the source filed them. Calls come from the whole dose curve; as a rule, active = well fitted inhibition curve with a large enough effect; inconclusive = small, poorly fitted or top-dose-only effect; inactive = flat fitted curve, though single readings scatter.
Experiments:
CRL-7250 = normal cell line; test: Cytotoxic Profiling of Annotated Libraries Using Quantitative High-Throughput Screening (AID 1296008); settings: Five cell lines viability, CellTiter-Glo ATP luminescence, 48-72 h; max response: stronger effect = lower value; note: potency is the fitted concentration of half-maximal effect; for max response: % is set by controls: 0 for no effect and ±100 for the full control effect
Method in brief: (§1)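 Cytotoxicity was measured as CellTiter-Glo ATP luminescence, read after 10 min at room temperature. Compound treatment of the cells lasted 48 or 72 hr at 37 degrees Celsius in a qHTS format.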

HEK293 = test: as above; settings: Five cell lines viability, CellTiter-Glo ATP luminescence, 48-72 h; max response: stronger effect = lower value
Method in brief: as §1

HaCat [1] = test: as above; settings: Five cell lines viability, CellTiter-Glo ATP luminescence, 48-72 h; max response: stronger effect = lower value
Method in brief: as §1

KB-3-1 = test: as above; settings: Five cell lines viability, CellTiter-Glo ATP luminescence, 48-72 h; max response: stronger effect = lower value
Method in brief: as §1

NIH3T3 = test: as above; settings: Five cell lines viability, CellTiter-Glo ATP luminescence, 48-72 h; max response: stronger effect = lower value
Method in brief: as §1

HACAT [2] = test: qHTS assay to identify novel small-molecules to repurpose for Merkel cell carcinoma treatment (AID 1296009); settings: MCC and control cell lines, CellTiter-Glo viability, 72 h; at 44.8 µM (top of the series) unless noted
Method in brief: (§2)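 Cell viability, measured as CellTiter-Glo luminescence, was normalized between DMSO and no-cell wells. The cells had been exposed to 8- or 11-point compound dilutions for 72 hr at 37 degree celsius.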

HEK293T = test: as above; settings: MCC and control cell lines, CellTiter-Glo viability, 72 h; series mostly up to 44.8 µM
Method in brief: as §2
Note: nearly all actives have a fitted effect of over 60% in size.

Cc1c(N2C(=O)c3ccc(C(=O)O)cc3C2=O)c(=O)n(-c2ccccc2)n1C
inactive: outcome (CRL-7250) | outcome (HEK293) | outcome (HaCat [1]) | outcome (KB-3-1) | outcome (NIH3T3) | outcome (HACAT [2]) | Potency (HEK293T)

C=C1CCC2C(C)(C)CC(=O)CC2(C)C1CCC(C)CCOC(C)=O (stereo unspecified)
inactive: outcome (CRL-7250) | outcome (HEK293) | outcome (HaCat [1]) | max response (KB-3-1) 5.05% | outcome (NIH3T3) | outcome (HACAT [2]) | Potency (HEK293T)

CC1[C@@H](O)[C@@H](O)C2[C@]3(C)C(C[C@H]4OC(=O)[C@H](O)[C@]1(O)[C@@]24C)C(C)(O)C[C@H](O)[C@H]3O (stereo partly specified)
inactive: outcome (CRL-7250) | outcome (HEK293) | outcome (HaCat [1]) | max response (KB-3-1) 4.32% | outcome (NIH3T3) | outcome (HACAT [2]) inactive [at 17.4 µM] | Potency (HEK293T)

Cc1cc(C)cc(NC(=O)Cc2ccc(OC(C)(C)C(=O)O)cc2)c1
inactive: max response (CRL-7250) 0.247% | outcome (HEK293) | outcome (HaCat [1]) | outcome (KB-3-1) | max response (NIH3T3) -1.99% | outcome (HACAT [2]) | Potency (HEK293T)

C[C@]1(O)CC[C@@H]2C(C(=O)O)=CO[C@@H](O[C@@H]3O[C@H](COC(=O)c4ccc(O)cc4)[C@@H](O)[C@H](O)[C@H]3O)[C@@H]21
inactive: max response (CRL-7250) 2.99% | outcome (HEK293) | outcome (HaCat [1]) | max response (KB-3-1) 9.39% | max response (NIH3T3) 2.95% | outcome (HACAT [2]) inactive [at 17.4 µM] | Potency (HEK293T)

COC(=O)C1=COC(O[C@@H]2O[C@H](CO)[C@@H](O)[C@H](O)[C@H]2O)/C(=C\COC(=O)c2ccc(OC3OC(CO)C(O)C(O)C3O)c(OC)c2)C1CC(=O)OCCc1ccc(O)cc1 (stereo partly specified)
inactive: max response (CRL-7250) -6.94% | outcome (HEK293) | outcome (HaCat [1]) | outcome (KB-3-1) | max response (NIH3T3) 1.16% | outcome (HACAT [2]) inactive [at 9.27 µM] | outcome (HEK293T) inactive [at 9.27 µM]

CC1OC(OC2C(O)C(C(=O)O)OC(OC3CCC4(C)C(CCC5(C)C4C=CC4=C6CC(C)(C)CC(O)C6(C)CCC45C)C3(C)C)C2OC2OCC(O)C(O)C2O)C(O)C(O)C1O (stereo unspecified)
inactive: max response (CRL-7250) -1.54% | outcome (HEK293) | outcome (HaCat [1]) | max response (KB-3-1) 1.62% | outcome (NIH3T3) | outcome (HACAT [2]) inactive [at 9.27 µM] | outcome (HEK293T) inactive [at 9.27 µM]

COc1ccc(/C=C/C(=O)O[C@H]2[C@@H]3C=CO[C@@H](O[C@@H]4O[C@H](CO)[C@@H](O)[C@H](O)[C@H]4O)[C@@H]3[C@@]3(CO)O[C@@H]23)cc1O
inactive: outcome (CRL-7250) | outcome (HEK293) | outcome (HaCat [1]) | outcome (KB-3-1) | max response (NIH3T3) 2.14% | outcome (HACAT [2]) inactive [at 17.4 µM] | Potency (HEK293T)

Cc1cccc(-c2[nH]c(CNc3ccccc3F)nc2-c2ccc3ncnn3c2)n1
active: Potency (NIH3T3) 7.31 µM
inactive: outcome (CRL-7250) | outcome (HEK293) | outcome (HaCat [1]) | max response (KB-3-1) 6.62% | outcome (HACAT [2]) | Potency (HEK293T)

C=C1CC2[C@]3(C)C(=C(O)C(=O)[C@@]2(C)[C@]2(C(=O)OC)C(=O)C(C)OC(=O)[C@@]12C)C(C)(C)C(=O)CC3O (stereo partly specified)
inactive: max response (CRL-7250) -4.87% | outcome (HEK293) | outcome (HaCat [1]) | outcome (KB-3-1) | max response (NIH3T3) 0.571% | outcome (HACAT [2]) inactive [at 17.4 µM] | Potency (HEK293T)

CC(=O)N1c2ccccc2C2(O)CC3C(=O)NC(CC(C)C)C(=O)N3C12 (stereo unspecified)
inactive: max response (CRL-7250) 1.79% | outcome (HEK293) | outcome (HaCat [1]) | max response (KB-3-1) 2.12% | max response (NIH3T3) 1.77% | outcome (HACAT [2]) | Potency (HEK293T)

O=C(O[C@@H]1O[C@H](CO)[C@@H](O)[C@H](O)[C@H]1O)c1c(O)cc(O)cc1/C=C/c1ccccc1
inactive: max response (CRL-7250) 2.06% | outcome (HEK293) | outcome (HaCat [1]) | outcome (KB-3-1) | max response (NIH3T3) 3.61% | outcome (HACAT [2]) inactive [at 17.4 µM] | Potency (HEK293T)

C[C@@H]1O[C@@H](O[C@H]2[C@H](OC(=O)[C@]34CCC(C)(C)C[C@H]3C3=CCC5[C@@]6(C)C[C@H](O)[C@H](O[C@@H]7O[C@H](CO)[C@@H](O[C@@H]8O[C@H](CO)[C@@H](O)[C@H](O)[C@H]8O)[C@H](O)[C@H]7O)[C@@](C)(CO)C6[C@H](O)C[C@@]5(C)[C@]3(C)C[C@H]4O)OC[C@H](O)[C@@H]2O)[C@H](O)[C@H](O)[C@H]1O[C@@H]1OC[C@@H](O)[C@H](O[C@@H]2OC[C@](O)(CO)[C@H]2O)[C@H]1O (stereo partly specified)
inactive: max response (CRL-7250) 4.17% | outcome (HEK293) | outcome (HaCat [1]) | outcome (KB-3-1) | max response (NIH3T3) 4.2% | outcome (HACAT [2]) inactive [at 9.27 µM] | outcome (HEK293T) inactive [at 9.27 µM]

CCOC(=O)c1ccnc(CNCC(=O)N(CC)CCN(C)C)c1
inactive: max response (CRL-7250) 3.74% | outcome (HEK293) | outcome (HaCat [1]) | max response (KB-3-1) 5.64% | outcome (NIH3T3) | outcome (HACAT [2]) | Potency (HEK293T)

CC1=C(C)C(=O)OC(C(C)C2C(O)CC3C4C5OC5C5(O)CC(OC6OC(CO)C(O)C(O)C6O)CC(O)C5(C)C4CCC32C)C1 (stereo unspecified)
inactive: outcome (CRL-7250) | outcome (HEK293) | outcome (HaCat [1]) | max response (KB-3-1) 0.502% | max response (NIH3T3) -0.676% | outcome (HACAT [2]) inactive [at 17.4 µM] | Potency (HEK293T)

COc1cccc(-n2nc(C(=O)O)cc2-c2ccc(C3CCCCC3)c(Cl)c2)c1
inactive: outcome (CRL-7250) | outcome (HEK293) | outcome (HaCat [1]) | outcome (KB-3-1) | max response (NIH3T3) 2.94% | outcome (HACAT [2]) | Potency (HEK293T)

O=C1NC(=Nc2ccccc2F)S/C1=C\c1ccc(C(=O)O)cc1
inactive: max response (CRL-7250) -10.7% | outcome (HEK293) | outcome (HaCat [1]) | outcome (KB-3-1) | max response (NIH3T3) -1.07% | outcome (HACAT [2]) | Potency (HEK293T)

COC1CCCC/C(C)=C/C2C=C(C)C(C)C3C(CC(C)C)NC(=O)C23C(=O)C1 (stereo unspecified)
inactive: outcome (CRL-7250) | outcome (HEK293) | outcome (HaCat [1]) | max response (KB-3-1) 5.18% | outcome (NIH3T3) | outcome (HACAT [2]) inactive [at 17.4 µM] | Potency (HEK293T)

— PubChem BioAssay (NCATS)
